The values that follow come from PMC11006913.

The first test deals with PRRX1 (Homo sapiens, UniProt P54821 80-166). Put plainly: PBM; 200 nM protein, PBS. The following applies: dsDNA, one strand shown.
PRRX1, sequence (P54821 80-166): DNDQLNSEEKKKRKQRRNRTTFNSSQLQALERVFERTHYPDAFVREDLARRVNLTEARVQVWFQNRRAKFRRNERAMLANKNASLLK
For the sequence TGATGAAA, the binding signal was 11.1 upbm affinity estimate (log intensity, higher = more binding, comparable within an allelic series).
Consider AAAAGAAT, for which the binding signal was 11 upbm affinity estimate (log intensity, higher = more binding, comparable within an allelic series).
The same measure, in the same setting: in the case of AATATCAA it was 11.7 upbm affinity estimate (log intensity, higher = more binding, comparable within an allelic series); in that of ATACCTAA, 11.2 upbm affinity estimate (log intensity, higher = more binding, comparable within an allelic series).
Same read-out and setting: under TACATCAA stands 11.1 upbm affinity estimate (log intensity, higher = more binding, comparable within an allelic series); under AATCAGCA, 12 upbm affinity estimate (log intensity, higher = more binding, comparable within an allelic series).
The same measure, in the same setting: under ACAATTCT stands 10.5 upbm affinity estimate (log intensity, higher = more binding, comparable within an allelic series); under GGCTATAA, 11.4 upbm affinity estimate (log intensity, higher = more binding, comparable within an allelic series).
Turning to AAATATTC, the binding signal was 11.3 upbm affinity estimate (log intensity, higher = more binding, comparable within an allelic series).
Still for that read-out and setting: under ATTGAATG stands 11.6 upbm affinity estimate (log intensity, higher = more binding, comparable within an allelic series).
Same read-out and setting: under AATGTAAC stands 11.3 upbm affinity estimate (log intensity, higher = more binding, comparable within an allelic series); under AAATACGA, 11 upbm affinity estimate (log intensity, higher = more binding, comparable within an allelic series).

In a further test the target is HOXB6 (Homo sapiens, UniProt P17509 132-218). Description: PBM; 200 nM protein, PBS. The following applies: dsDNA, one strand shown.
HOXB6, sequence (P17509 132-218): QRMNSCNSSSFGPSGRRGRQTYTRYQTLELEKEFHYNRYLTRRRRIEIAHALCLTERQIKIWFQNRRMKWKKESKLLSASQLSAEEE
Consider ACATATCT, for which the binding signal was 10 upbm affinity estimate (log intensity, higher = more binding, comparable within an allelic series).
Still for that read-out and setting: under GGTTAATA stands 10.9 upbm affinity estimate (log intensity, higher = more binding, comparable within an allelic series); under GCATAGTA, 9.78 upbm affinity estimate (log intensity, higher = more binding, comparable within an allelic series).
Same read-out and setting: under ACAAATTG stands 10.4 upbm affinity estimate (log intensity, higher = more binding, comparable within an allelic series).
Same read-out and setting: under ATAATGTG stands 11.1 upbm affinity estimate (log intensity, higher = more binding, comparable within an allelic series); under CTATTTTA, 10.5 upbm affinity estimate (log intensity, higher = more binding, comparable within an allelic series).
For the sequence ATATACGA, the binding signal is 9.93 upbm affinity estimate (log intensity, higher = more binding, comparable within an allelic series).
Same read-out and setting: in the case of AAATAAAC it was 10.5 upbm affinity estimate (log intensity, higher = more binding, comparable within an allelic series).
The same measure, in the same setting: under ATTAGCGC stands 10.6 upbm affinity estimate (log intensity, higher = more binding, comparable within an allelic series).
The same measure, in the same setting: under AGTATCTA stands 10.2 upbm affinity estimate (log intensity, higher = more binding, comparable within an allelic series).
For the sequence AATGTACA, the binding signal was 10.3 upbm affinity estimate (log intensity, higher = more binding, comparable within an allelic series).
The same measure, in the same setting: in the case of TACTACGA it was 10.1 upbm affinity estimate (log intensity, higher = more binding, comparable within an allelic series); in that of AAGATTTA, 10 upbm affinity estimate (log intensity, higher = more binding, comparable within an allelic series); in that of CATTATGA, 11 upbm affinity estimate (log intensity, higher = more binding, comparable within an allelic series).
For ATGTAATC, the binding signal was 10.5 upbm affinity estimate (log intensity, higher = more binding, comparable within an allelic series).
Still for that read-out and setting: in the case of ATCATAAT it was 11.2 upbm affinity estimate (log intensity, higher = more binding, comparable within an allelic series).
The same measure, in the same setting: under TGTAAACA stands 10 upbm affinity estimate (log intensity, higher = more binding, comparable within an allelic series); under ATTTTTTA, 10.4 upbm affinity estimate (log intensity, higher = more binding, comparable within an allelic series).
